# PMC7862700, “An all-to-all approach to the identification of sequence-specific readers for epigenetic DNA modifications on cytosine”
# How the values were obtained:
# Test in all cases: DAPPL (digital affinity profiling via proximity ligation, sequencing); 10 mM Tris-HCl pH 7.5, 50 mM NaCl, 1 mM DTT, 4% glycerol, room temperature, 30 min; GST-TFs on glutathione beads, 16-mer random dsDNA library, 0.1% formaldehyde crosslink after washing; high values mean tight binding
# FLI1 = target: T1, FLI1 (Homo sapiens, UniProt Q01543 1-452); conditions: protein: recombinant; tags: N-terminal GST; dsDNA, one strand shown
# T1 sequence: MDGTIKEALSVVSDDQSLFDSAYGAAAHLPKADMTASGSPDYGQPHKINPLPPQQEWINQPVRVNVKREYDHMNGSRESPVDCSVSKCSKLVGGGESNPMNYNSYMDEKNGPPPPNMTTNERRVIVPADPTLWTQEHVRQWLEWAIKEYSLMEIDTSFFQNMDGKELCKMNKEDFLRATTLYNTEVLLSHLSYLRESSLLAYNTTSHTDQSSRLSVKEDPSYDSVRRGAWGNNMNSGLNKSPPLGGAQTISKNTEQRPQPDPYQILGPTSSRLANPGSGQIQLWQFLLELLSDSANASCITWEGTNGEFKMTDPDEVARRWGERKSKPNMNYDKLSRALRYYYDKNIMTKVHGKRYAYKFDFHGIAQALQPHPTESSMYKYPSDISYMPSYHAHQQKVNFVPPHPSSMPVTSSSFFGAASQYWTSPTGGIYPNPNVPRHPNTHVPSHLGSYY
# In short: (§1)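 After expression in yeast as GST fusions, human transcription factors were bound to glutathione beads, DNA-barcoded and mixed with a tag-only sample. The pools were incubated with 200 nmole of a 16-mer random double-stranded DNA library in Tris/NaCl/DTT/glycerol buffer (30 min, room temperature), washed and crosslinked with 0.1% formaldehyde. Proximity ligation with BsaI/T4 ligase ran for 1 h at 37 °C, before PCR amplification and sequencing on an Illumina NextSeq500. Binding signal is a hexamer's read frequency for a factor divided by its frequency for the tag-only sample.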
# ELK1 = target: T2, ELK1 (Homo sapiens, UniProt P19419 1-428); conditions: protein: recombinant; tags: N-terminal GST; dsDNA, one strand shown
# T2 sequence: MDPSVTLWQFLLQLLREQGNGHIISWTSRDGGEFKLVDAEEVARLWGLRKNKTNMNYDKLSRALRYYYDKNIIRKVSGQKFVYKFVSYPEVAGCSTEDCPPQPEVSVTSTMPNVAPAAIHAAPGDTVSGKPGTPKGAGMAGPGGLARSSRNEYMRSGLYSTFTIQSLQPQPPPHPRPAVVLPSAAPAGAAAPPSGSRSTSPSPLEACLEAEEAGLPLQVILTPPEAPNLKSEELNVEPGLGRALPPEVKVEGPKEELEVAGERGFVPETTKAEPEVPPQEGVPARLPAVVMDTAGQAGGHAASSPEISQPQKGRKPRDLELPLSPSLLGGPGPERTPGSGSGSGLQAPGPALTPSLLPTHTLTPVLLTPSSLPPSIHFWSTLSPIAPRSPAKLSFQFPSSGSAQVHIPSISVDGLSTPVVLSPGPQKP
# In short: as §1
# GABPA = target: T3, GABPA (Homo sapiens, UniProt Q06546 1-454); conditions: protein: recombinant; tags: N-terminal GST; dsDNA, one strand shown
# T3 sequence: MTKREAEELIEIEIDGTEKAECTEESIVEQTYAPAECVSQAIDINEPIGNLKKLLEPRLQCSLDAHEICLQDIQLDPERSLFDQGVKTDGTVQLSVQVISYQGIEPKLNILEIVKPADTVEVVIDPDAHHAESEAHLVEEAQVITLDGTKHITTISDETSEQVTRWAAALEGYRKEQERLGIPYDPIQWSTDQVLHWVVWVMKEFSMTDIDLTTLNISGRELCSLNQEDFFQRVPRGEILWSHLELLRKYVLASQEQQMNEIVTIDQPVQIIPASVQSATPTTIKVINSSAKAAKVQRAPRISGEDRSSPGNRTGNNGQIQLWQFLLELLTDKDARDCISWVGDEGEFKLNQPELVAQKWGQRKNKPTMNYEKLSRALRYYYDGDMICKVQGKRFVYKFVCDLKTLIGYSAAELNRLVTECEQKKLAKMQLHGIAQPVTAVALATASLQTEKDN
# In short: as §1
# ERG = target: T4, ERG (Homo sapiens, UniProt P11308 1-479); conditions: protein: recombinant; tags: N-terminal GST; dsDNA, one strand shown
# T4 sequence: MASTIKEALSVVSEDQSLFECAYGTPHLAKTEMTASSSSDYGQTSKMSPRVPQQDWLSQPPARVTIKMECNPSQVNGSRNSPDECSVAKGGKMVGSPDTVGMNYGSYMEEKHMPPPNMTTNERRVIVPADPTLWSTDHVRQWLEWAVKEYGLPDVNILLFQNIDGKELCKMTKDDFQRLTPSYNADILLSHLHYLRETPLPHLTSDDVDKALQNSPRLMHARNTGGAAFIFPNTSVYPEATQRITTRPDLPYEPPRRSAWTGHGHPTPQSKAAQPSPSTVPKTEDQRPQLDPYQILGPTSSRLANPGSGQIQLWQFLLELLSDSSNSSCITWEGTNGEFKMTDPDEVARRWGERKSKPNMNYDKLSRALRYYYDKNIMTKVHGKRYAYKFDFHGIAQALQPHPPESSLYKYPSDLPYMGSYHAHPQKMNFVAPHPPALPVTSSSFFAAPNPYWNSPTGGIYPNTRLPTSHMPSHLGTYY
# In short: as §1
# ELF1 = ELF1 (Homo sapiens, UniProt P32519 1-619); conditions: protein: recombinant; tags: N-terminal GST; dsDNA, one strand shown
# In short: as §1
# EHF = target: T5, EHF (Homo sapiens, UniProt Q9NZC4 1-300); conditions: protein: recombinant; tags: N-terminal GST; dsDNA, one strand shown
# T5 sequence: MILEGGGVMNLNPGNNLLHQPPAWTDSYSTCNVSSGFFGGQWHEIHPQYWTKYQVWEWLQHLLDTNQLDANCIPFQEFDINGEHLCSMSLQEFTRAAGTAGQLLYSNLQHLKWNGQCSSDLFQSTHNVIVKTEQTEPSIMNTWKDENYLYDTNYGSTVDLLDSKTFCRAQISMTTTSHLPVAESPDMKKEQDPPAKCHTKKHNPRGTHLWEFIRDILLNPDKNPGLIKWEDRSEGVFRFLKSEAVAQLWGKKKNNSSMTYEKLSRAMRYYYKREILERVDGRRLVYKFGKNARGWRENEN
# In short: as §1
# SPI1 = SPI1 (Homo sapiens, UniProt P17947 1-270); conditions: protein: recombinant; tags: N-terminal GST; dsDNA, one strand shown
# In short: as §1
# SPIB = SPIB (Homo sapiens, UniProt Q01892 1-262); conditions: protein: recombinant; tags: N-terminal GST; dsDNA, one strand shown
# In short: as §1
# ELK3 = target: T6, ELK3 (Homo sapiens, UniProt P41970 1-407); conditions: protein: recombinant; tags: N-terminal GST; dsDNA, one strand shown
# T6 sequence: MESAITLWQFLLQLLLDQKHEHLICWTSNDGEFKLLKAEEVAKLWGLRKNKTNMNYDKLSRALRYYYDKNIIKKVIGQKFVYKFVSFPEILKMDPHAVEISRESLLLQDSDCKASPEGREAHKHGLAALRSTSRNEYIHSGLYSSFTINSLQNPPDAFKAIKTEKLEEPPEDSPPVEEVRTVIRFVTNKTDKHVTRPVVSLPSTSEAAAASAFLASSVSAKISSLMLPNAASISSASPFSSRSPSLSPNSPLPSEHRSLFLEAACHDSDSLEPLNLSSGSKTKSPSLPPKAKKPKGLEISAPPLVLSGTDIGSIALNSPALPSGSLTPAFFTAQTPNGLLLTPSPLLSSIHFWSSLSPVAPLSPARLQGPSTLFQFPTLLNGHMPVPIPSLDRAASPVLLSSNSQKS
# In short: as §1
# FEV = target: T7, FEV (Homo sapiens, UniProt Q99581 1-238); conditions: protein: recombinant; tags: N-terminal GST; dsDNA, one strand shown
# T7 sequence: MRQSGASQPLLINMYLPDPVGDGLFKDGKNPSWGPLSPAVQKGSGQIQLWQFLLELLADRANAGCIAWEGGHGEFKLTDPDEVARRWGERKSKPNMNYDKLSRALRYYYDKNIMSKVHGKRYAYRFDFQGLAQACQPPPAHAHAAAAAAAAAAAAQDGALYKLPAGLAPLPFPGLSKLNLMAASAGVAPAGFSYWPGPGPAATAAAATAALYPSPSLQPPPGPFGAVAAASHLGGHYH
# In short: as §1
# ETV5 = ETV5 (Homo sapiens, UniProt P41161 1-510); conditions: protein: recombinant; tags: N-terminal GST; dsDNA, one strand shown
# In short: as §1
# HSF1 = HSF1 (Homo sapiens, UniProt Q00613 1-529); conditions: protein: recombinant; tags: N-terminal GST; chain copies: 3; dsDNA, one strand shown
# In short: as §1
# SPIC = target: T8, SPIC (Homo sapiens, UniProt Q8N5J4 1-248); conditions: protein: recombinant; tags: N-terminal GST; dsDNA, one strand shown
# T8 sequence: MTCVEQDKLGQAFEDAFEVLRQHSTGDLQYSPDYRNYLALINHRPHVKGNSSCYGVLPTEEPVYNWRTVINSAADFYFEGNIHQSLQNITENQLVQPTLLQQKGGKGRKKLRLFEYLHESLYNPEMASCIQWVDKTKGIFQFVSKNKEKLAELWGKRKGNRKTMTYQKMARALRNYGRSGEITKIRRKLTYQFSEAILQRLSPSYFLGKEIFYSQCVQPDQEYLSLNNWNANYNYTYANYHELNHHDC
# In short: as §1
# ELF4 = ELF4 (Homo sapiens, UniProt Q99607 1-663); conditions: protein: recombinant; tags: N-terminal GST; dsDNA, one strand shown
# In short: as §1
# ELK4 = target: T9, ELK4 (Homo sapiens, UniProt P28324-2 1-405); conditions: protein: recombinant; tags: N-terminal GST; dsDNA, one strand shown
# T9 sequence: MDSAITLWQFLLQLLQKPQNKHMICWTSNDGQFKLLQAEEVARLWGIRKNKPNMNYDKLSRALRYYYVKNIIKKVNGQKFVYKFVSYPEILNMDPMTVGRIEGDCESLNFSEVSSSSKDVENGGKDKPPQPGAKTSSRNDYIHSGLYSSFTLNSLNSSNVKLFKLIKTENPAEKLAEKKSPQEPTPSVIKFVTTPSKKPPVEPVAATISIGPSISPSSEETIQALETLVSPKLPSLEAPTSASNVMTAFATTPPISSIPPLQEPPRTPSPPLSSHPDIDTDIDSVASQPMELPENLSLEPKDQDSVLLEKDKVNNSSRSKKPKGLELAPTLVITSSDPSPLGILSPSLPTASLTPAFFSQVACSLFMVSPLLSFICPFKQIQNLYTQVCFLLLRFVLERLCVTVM
# In short: as §1
# ETV2 = target: T10, ETV2 (Homo sapiens, UniProt O00321 1-342); conditions: protein: recombinant; tags: N-terminal GST; dsDNA, one strand shown
# T10 sequence: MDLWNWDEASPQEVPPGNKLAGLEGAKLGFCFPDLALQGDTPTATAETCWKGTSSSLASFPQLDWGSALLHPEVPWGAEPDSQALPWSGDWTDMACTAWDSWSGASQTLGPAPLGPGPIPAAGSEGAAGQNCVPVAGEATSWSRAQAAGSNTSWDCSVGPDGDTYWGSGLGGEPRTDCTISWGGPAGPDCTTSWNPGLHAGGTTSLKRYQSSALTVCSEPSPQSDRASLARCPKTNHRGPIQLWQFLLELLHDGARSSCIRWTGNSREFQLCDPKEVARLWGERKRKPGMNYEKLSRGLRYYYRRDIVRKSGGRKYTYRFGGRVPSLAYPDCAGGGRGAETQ
# In short: as §1
# ELF3 = target: T11, ELF3 (Homo sapiens, UniProt P78545 1-371); conditions: protein: recombinant; tags: N-terminal GST; dsDNA, one strand shown
# T11 sequence: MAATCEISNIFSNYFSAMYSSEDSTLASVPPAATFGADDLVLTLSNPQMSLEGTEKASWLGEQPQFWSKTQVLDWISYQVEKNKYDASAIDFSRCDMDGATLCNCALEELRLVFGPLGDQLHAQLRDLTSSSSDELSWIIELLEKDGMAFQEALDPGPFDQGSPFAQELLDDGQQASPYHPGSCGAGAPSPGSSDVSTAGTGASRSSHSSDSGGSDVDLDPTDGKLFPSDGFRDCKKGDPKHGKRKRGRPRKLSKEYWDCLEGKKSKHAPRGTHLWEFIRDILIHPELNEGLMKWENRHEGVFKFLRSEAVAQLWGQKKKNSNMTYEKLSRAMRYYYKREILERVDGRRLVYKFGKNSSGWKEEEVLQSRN
# In short: as §1
# CRX = CRX (Homo sapiens, UniProt O43186 1-299); conditions: protein: recombinant; tags: N-terminal GST; dsDNA, one strand shown
# In short: as §1
# ETV1 = ETV1 (Homo sapiens, UniProt P50549 1-477); conditions: protein: recombinant; tags: N-terminal GST; dsDNA, one strand shown
# In short: as §1
# ELF4, sequence (Q99607 whole entry): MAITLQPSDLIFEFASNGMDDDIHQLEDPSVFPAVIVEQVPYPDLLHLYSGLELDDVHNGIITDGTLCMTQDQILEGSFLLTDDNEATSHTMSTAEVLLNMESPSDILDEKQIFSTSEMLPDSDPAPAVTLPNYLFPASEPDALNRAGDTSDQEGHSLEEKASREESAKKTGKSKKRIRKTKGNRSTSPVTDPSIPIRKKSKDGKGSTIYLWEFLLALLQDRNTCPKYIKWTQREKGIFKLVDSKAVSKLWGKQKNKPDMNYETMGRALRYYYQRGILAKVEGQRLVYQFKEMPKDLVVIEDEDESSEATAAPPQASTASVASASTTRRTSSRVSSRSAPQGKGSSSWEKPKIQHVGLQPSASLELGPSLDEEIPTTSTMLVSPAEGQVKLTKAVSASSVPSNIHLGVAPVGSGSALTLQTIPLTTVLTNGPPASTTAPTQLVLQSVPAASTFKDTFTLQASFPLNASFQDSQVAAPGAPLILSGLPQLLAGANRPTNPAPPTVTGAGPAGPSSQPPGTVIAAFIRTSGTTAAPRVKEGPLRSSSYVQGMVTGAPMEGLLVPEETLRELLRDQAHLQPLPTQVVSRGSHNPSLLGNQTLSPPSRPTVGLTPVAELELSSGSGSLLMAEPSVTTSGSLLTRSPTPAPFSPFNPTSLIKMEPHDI
# SPIB, sequence (Q01892 whole entry): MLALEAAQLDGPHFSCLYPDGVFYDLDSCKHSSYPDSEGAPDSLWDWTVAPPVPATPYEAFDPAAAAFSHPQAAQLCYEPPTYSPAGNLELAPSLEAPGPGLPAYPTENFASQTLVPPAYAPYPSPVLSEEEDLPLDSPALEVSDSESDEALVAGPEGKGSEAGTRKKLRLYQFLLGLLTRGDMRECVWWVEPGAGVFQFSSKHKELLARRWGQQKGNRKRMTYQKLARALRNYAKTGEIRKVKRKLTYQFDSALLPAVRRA
# HSF1, sequence (Q00613 whole entry): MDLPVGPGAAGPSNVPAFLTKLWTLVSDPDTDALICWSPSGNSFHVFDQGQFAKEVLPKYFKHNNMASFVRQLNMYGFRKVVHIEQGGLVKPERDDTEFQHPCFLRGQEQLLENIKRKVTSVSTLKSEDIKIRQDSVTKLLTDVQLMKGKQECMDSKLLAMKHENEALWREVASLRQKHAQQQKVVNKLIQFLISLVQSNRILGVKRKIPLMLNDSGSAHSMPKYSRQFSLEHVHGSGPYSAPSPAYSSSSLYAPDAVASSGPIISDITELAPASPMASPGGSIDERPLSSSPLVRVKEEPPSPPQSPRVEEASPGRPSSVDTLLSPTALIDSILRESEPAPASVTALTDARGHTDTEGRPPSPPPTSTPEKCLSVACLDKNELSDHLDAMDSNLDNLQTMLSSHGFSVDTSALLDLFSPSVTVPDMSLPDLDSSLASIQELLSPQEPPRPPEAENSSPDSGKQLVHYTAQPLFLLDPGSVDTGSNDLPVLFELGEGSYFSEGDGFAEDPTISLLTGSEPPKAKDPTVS
# CRX, sequence (O43186 whole entry): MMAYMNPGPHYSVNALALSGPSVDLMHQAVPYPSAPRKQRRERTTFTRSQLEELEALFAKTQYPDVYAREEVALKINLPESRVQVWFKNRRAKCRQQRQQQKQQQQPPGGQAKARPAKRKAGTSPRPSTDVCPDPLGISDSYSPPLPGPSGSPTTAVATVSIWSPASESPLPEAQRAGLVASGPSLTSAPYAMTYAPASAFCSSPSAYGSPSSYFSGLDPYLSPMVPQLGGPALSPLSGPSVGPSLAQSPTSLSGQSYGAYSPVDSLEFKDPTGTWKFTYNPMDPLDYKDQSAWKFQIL
# ETV1, sequence (P50549 whole entry): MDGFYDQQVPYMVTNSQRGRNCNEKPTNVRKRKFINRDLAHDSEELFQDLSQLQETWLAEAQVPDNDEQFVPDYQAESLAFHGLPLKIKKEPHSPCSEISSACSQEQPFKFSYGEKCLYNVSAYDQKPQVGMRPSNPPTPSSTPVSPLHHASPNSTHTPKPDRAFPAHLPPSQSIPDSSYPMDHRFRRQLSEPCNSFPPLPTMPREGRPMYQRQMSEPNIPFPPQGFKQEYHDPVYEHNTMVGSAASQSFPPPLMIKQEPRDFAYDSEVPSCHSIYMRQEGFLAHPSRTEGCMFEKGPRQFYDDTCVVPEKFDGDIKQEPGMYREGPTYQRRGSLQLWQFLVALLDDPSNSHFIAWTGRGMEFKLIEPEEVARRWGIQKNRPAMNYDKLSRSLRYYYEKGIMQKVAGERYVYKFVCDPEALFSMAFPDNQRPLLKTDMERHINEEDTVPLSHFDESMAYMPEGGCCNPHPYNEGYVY
# ELF1, sequence (P32519 whole entry): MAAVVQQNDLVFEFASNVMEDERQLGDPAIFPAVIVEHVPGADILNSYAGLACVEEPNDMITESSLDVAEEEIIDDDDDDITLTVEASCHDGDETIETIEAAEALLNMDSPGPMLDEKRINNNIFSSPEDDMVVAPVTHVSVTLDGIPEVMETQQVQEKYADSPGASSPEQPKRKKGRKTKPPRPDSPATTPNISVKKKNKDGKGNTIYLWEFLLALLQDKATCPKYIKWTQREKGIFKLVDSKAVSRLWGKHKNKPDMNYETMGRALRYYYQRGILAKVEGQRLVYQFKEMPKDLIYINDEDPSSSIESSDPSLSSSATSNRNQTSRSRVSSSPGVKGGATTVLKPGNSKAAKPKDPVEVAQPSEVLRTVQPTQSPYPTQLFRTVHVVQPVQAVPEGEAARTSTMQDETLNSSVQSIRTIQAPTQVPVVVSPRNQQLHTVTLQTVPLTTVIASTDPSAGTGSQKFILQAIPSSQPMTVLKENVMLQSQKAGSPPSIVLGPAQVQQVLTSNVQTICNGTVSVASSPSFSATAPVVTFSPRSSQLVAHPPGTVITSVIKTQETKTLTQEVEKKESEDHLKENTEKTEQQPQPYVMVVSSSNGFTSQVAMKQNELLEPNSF
# ETV5, sequence (P41161 whole entry): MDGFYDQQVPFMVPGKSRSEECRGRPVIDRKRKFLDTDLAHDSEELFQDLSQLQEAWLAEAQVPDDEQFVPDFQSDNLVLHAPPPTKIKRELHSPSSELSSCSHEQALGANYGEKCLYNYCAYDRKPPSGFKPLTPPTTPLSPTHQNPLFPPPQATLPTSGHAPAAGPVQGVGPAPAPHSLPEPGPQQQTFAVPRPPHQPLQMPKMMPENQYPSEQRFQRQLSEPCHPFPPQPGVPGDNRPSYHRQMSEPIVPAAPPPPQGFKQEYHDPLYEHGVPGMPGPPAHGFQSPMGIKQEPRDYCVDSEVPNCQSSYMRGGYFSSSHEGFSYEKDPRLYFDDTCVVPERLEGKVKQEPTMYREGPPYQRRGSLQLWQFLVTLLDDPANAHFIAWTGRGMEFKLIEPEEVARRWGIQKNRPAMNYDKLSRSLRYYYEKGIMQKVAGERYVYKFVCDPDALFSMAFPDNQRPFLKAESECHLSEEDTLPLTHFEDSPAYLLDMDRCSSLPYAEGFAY
sequence,measurement,setting,value
TTTTAA,binding signal,FLI1,"1.26 fold enrichment (6-mer frequency, TF over GST control)"
same,binding signal,ELK1,"1.28 fold enrichment (6-mer frequency, TF over GST control)"
same,binding signal,GABPA,"1.25 fold enrichment (6-mer frequency, TF over GST control)"
same,binding signal,ERG,"1.2 fold enrichment (6-mer frequency, TF over GST control)"
same,binding signal,ELF1,"1.29 fold enrichment (6-mer frequency, TF over GST control)"
same,binding signal,EHF,"1.22 fold enrichment (6-mer frequency, TF over GST control)"
same,binding signal,SPI1,"1.32 fold enrichment (6-mer frequency, TF over GST control)"
same,binding signal,SPIB,"1.26 fold enrichment (6-mer frequency, TF over GST control)"
same,binding signal,ELK3,"1.3 fold enrichment (6-mer frequency, TF over GST control)"
same,binding signal,FEV,"1.26 fold enrichment (6-mer frequency, TF over GST control)"
same,binding signal,ETV5,"1.24 fold enrichment (6-mer frequency, TF over GST control)"
same,binding signal,HSF1,"1.59 fold enrichment (6-mer frequency, TF over GST control)"
same,binding signal,SPIC,"1.15 fold enrichment (6-mer frequency, TF over GST control)"
same,binding signal,ELF4,"1.28 fold enrichment (6-mer frequency, TF over GST control)"
same,binding signal,ELK4,"1.22 fold enrichment (6-mer frequency, TF over GST control)"
same,binding signal,ETV2,"1.27 fold enrichment (6-mer frequency, TF over GST control)"
same,binding signal,ELF3,"1.32 fold enrichment (6-mer frequency, TF over GST control)"
same,binding signal,CRX,"2.18 fold enrichment (6-mer frequency, TF over GST control)"
same,binding signal,ETV1,"1.26 fold enrichment (6-mer frequency, TF over GST control)"
